From PubChem BioAssay
LASV entry inh: qHTS for Inhibitors of binding or entry into cells for Lassa Virus; hit rate 1.2% among 300,000; Lassa virus pseudotype entry inhibition, cell reporter; Potency, µM (doses to about 37.9 µM), without a hit: at the top dose activity change, negative = inhibition, actives largely listed as inhibitors; calls by dose curve; tested in HEK293 cells; further: potency means the concentration at half of the fitted maximal effect; on the % scale 0 is the no-effect control and ±100 the full control effect; nearly all actives have a fitted effect of over 50% in size
Marburg entry inh: qHTS for inhibitors of binding or entry into cells for Marburg Virus. Marburg virus pseudotyped entry inhibition, cell reporter. hit rate 1.8% among 300,000. Potency, µM (top dose mostly 37.8 µM), for inactives: at the top dose activity change, negative = inhibition, usual class: inhibitors; calls by dose curve; tested in HEK293 cells; further: potency means the concentration at half of the fitted maximal effect; on the % scale 0 is the no-effect control and ±100 the full control effect
SARS PLpro yeast: qHTS of Yeast-based Assay for SARS-CoV PLP; hit rate 0.19% among 330,000; S. cerevisiae expressing SARS-CoV PLpro, growth rescue; AID 485353, 2010; Potency, µM (series often up to 32.9 µM), for inactives: at the highest dose activity, positive = growth rescue, actives largely listed as activators; calls by dose curve; further: potency means the concentration at half of the fitted maximal effect; 0% is about no effect; nearly all actives have a fitted effect of over 55% in size
HCMV antiviral: qHTS Assay for inhibitors of the human cytomegalovirus (HCMV) | HFF cells, HCMV-luciferase reporter, 72 h; active compounds read low | activity change, negative = inhibition, % at 57.5 µM | hit rate 4.5% among 410,000 | AID 1259415, 2018; in the data active means activity change below about -60%; inconclusive means no clear call, values can overlap the other calls; inactive means above about -39%; further: on the % scale 0 is the no-effect control and ±100 the full control effect
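Two compound doses tested in HFFs infected with HCMV-luciferase, MOI 1 PFU/cell, 72 h at 37C. Lysate luminescence read with OneGlo; data normalized against buffer-only and 10uM Salinomycin inhibitor controls.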
HCV inh: qHTS Assay for Inhibitors of Hepatitis C Virus (HCV). Potency, µM (doses to about 41.8 µM), for the others: at the highest dose activity change, negative = inhibition, most hits filed as inhibitors. hit rate 3.4% among 340,000. Huh7.5.1 HCVcc-Cre infection, luciferase reporter, 44 h; active means well fitted inhibition curve with a large enough effect; inconclusive means small, poorly fitted or top-dose-only effect, or another doubt; inactive means no such curve, though single readings can be large or run the other way; further: potency means the concentration at half of the fitted maximal effect; on the % scale 0 is the no-effect control and ±100 the full control effect
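Seed cells (1,000/well) for 4 h; treat with compound and infect with HCVcc-Cre, moi about 0.5. Incubate 44 h, then detect luciferase activity.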
FMDV inh: High Throughput Screening for Foot and Mouth Disease Virus Antivirals; Potency, µM (titrated, usually from 57.9 µM), without a hit: top-dose activity change, negative = inhibition, most hits filed as inhibitors; AID 1159524, 2015; FMDV antiviral cell-based qHTS; hit rate 1.2% among 410,000; calls by dose curve; tested in HEK293T cells; further: read-out not given here; potency means the concentration at half of the fitted maximal effect; on the % scale 0 is the no-effect control and ±100 the full control effect; nearly all actives have a fitted effect of over 45% in size
* hit, by the source's call; ? = inconclusive; / = not tested or not shown; ! = not confirmed by another sample; [ ] = another dose, or the depositor's remark. The list is not random: actives were taken first. Their share in the collection is about 8%.

SMILES | LASV entry inh | Marburg entry inh | SARS PLpro yeast | HCMV antiviral | HCV inh | FMDV inh
O=C(CCn1c(=O)c2cccn2c2cccnc21)N1CCN(c2cccc(Cl)c2)CC1 | ? | ? | -2.7% | -2.1 | 11.2µM* | ?
COc1ccc2oc(C(=O)NCCc3ccccc3)c(C)c2c1 | 0.891µM* | ? | -21.3% | -18.6 | 5.8% | -49.9%
CCCc1cc(N2CCN(c3ccc(OC)cc3)CC2)n2cnnc2n1 | -20.3%[46.1 µM] | -29.5%[46.1 µM] | / | -78.4* | / | ?
O=C(Nc1ccc2oc(-c3ccncc3)nc2c1)c1ccccc1 | -26.2% | 3.5% | 0.7% | ? | 0.2% | 9.6%
S=C(NC1CCCCC1)N1CCN(c2ccccn2)CC1 | 4.4% | -15.8%[46.1 µM] | -2.7% | 8.9 | -10.0% | -9.0%
CCOC(=O)[C@]12Cc3c(cc(OC)c(OC)c3OC)[C@H]1N(C)C(=O)c1cc(OC)ccc12 | / | / | / | -100.9* | / | 10µM*
O=C(NCCc1ccccc1)c1ccc2nccnc2c1 | 2.82µM* | 1.26µM* | -0.2% | 61.0 | -2.0% | -35.8%
CC(=O)c1cccc(NC(=O)c2cccc3c(-c4cccc(C(N)=O)c4)coc23)c1 | / | / | / | ? | / | 35.5µM*
O=C(NCC(c1ccco1)S(=O)(=O)c1cccs1)c1ccccc1 (stereo not given) | 2.0%[46.1 µM] | / | / | 22.7 | / | 15.0%
Cc1ccsc1/C=N/Nc1ccc(F)cc1F | 17.0%[46.1 µM] | ? | -3.6% | 33.7 | 13.3% | 45.9%
Cc1ccccc1CS(=O)(=O)c1ncc(Cl)c(C(=O)Nc2nnc(C(C)C)s2)n1 | ? | ? | / | -98.7* | / | 20µM*
O=C(Nc1ccc2oc(-c3ccncc3)nc2c1)c1ccc([N+](=O)[O-])o1 | -26.1%[46.1 µM] | ? | -10.2% | -102.0* | 10µM* | 8.0%
Cc1ccc(-c2nn(-c3ccccc3)cc2/C=N/NC(=O)CSc2nnc(C)n2-c2ccccc2)cc1 | ? | -29.5% | -6.6% | 38.5 | 14.1µM* | 19.1%
CCO[C@H]1c2c(ccc3ccc(=O)oc23)OC(C)(C)[C@H]1O | / | / | 4.6% | 13.3 | 40.5% | 1.4%
CN1C(=O)c2[nH]nc(-c3ccc(F)cc3)c2C1c1cccc(O)c1 (stereo not given) | 24.8%[46.1 µM] | 11.6%[46.1 µM] | / | 12.7 | / | -22.5%
Cc1ccc2cc(/C=N/Nc3nc4ccccc4[nH]3)c(Cl)nc2c1 | / | / | -15.9% | 4.8 | 0.9% | 7.2%
O=C(NCCOc1ccccc1)c1ccccc1Cl | ? | ? | 0.4% | ? | 1.3% | 4.6%
CCN1C(=O)[C@@H]2[C@H]3[C@H](O)[C@H](O)CC(=NO[C@H](C)c4cn([C@H](CO)Cc5ccccc5)nn4)[C@@H]3CC[C@H]2C1=O | 25.3%[14.3 µM] | -10.9%[14.2 µM] | / | / | / | /
Cc1ccc2[nH]c3c(c2c1)CCC3=O | -13.9% | 1.0% | -12.6% | 57.4 | ? | /
O=C(Nc1ccccc1Br)C1CCCN(S(=O)(=O)c2cccc3nsnc23)C1 (stereo not given) | 2.2%[46.1 µM] | 1.6%[46.1 µM] | / | -22.3 | / | ?
COCCNCC(O)CON=C1c2ccccc2-c2ccccc21 (stereo not given) | ? | ? | -5.7% | -1.7 | -10.3% | -15.4%
Cc1cnc(C(=O)Nc2c(-c3ccccc3)[nH][nH]c2=O)cn1 | / | / | / | -10.2 | / | -4.7%
CCc1ccccc1NC(=O)CN1C(=O)c2cccnc2Oc2ccc(Cl)cc21 | 4.7%[46.1 µM] | / | / | 0.0 | / | 0.0%
CCN1C(=O)/C(=C/N(C(C)=O)c2ccccc2)N(c2ccccc2)C1=S | -23.9% | -1.2%[46.1 µM] | 3.1% | 2.8 | -8.1% | 31.6µM*
Cc1c(Cl)cccc1NS(=O)(=O)c1ccc(-c2cnc(C3CC3)o2)cc1 | ? | / | / | -80.1* | / | -16.9%
CCOc1ccc(-c2nn(-c3ccccc3)cc2C2NC(=O)NC(C)=C2C(=O)OC(C)C)cc1 (stereo not given) | -23.2%[46.1 µM] | ? | / | -67.4* | / | -5.3%
O=C1C=C(c2ccccc2)C[C@H](c2cccs2)[C@H]1n1nnc([N+](=O)[O-])n1 | ? | 2µM* | -99.1% | ? | ? | -15.6%
